Our source for the Potency, outcome and activity change, positive = activation values is PubChem BioAssay (Tox21).

Where “and” joins values, the source holds several entries; their conditions need not be identical. Equal entries are not always repeated. Records with an inconclusive call do not appear. Where a structure was tested more than once in an assay, its records may differ in their call. Calls of active or inactive are those of the source. Unless noted, the call rests on the fitted dose curve; in most records, active means well fitted curve in the direction sought with a large enough effect in the repeat runs; inconclusive means weak or mixed curves; inactive means no such curve, though single readings can be large; an effect the other way counts as inactive or inconclusive.

Assay [1] in a line: qHTS assay to identify small molecule antagonists of the estrogen related receptor (ERR) signaling pathway from Tox21 library - cell viability counter screen (AID 1224834). Further: nearly all actives have a fitted effect of over 30% in size. Further: potency means the concentration at half of the fitted maximal effect. Summed up: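 Viability readout (CellTiter-Fluor fluorescence, 30 min at 37 C) multiplexed with the ERR assay; cells treated 17.5 h at 37 C with compounds delivered in DMSO.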
Assay [2] can be described thus: qHTS assay to identify small molecule agonists of the constitutive androstane receptor (CAR) signaling pathway - cell viability counter screen (AID 1224836). Further: nearly all actives have a fitted effect of over 45% in size. Further: potency means the concentration at half of the fitted maximal effect. Summed up: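 HepG2 cells stably carrying hCAR and a CYP2B6-2.2kb reporter; 15-concentration compounds plus PK11195 (final 0.75 uM), 23 hr at 37 C/5% CO2. Viability read by CellTiter-Fluor fluorescence.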
A general note: In qHTS, concentration-response curves come from the screen itself.

Assay [3] in a line: qHTS assay to identify small molecule antagonists of the estrogen related receptor signaling pathway with the pleiotropic PPARgamma coactivator (PGC) from Tox21 10K library - cell viability counter screen (AID 1224840; active means well fitted cell-killing curve with a large enough effect in the repeat runs, not every such curve was filed as active; further: nearly all actives have a fitted effect of over 40% in size; further: potency means the concentration at half of the fitted maximal effect). The procedure, abridged: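 Compounds in DMSO, alongside positive and negative controls, were pinned onto PGC/ERR cells (2,000 per well). Exposure lasted 17.5 hours at 37 C, followed by a 30-minute CellTiter-Fluor incubation and fluorescence reading.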

Assay [4] addresses Thyrotropin receptor (Homo sapiens) (UniProt P16473). As to the kind of experiment: qHTS assay to identify small molecule agonists of the thyroid stimulating hormone receptor (TSHR) signaling pathway (AID 1224843; calls by dose curve; further: nearly all actives have a fitted effect of over 45% in size; further: potency means the concentration at half of the fitted maximal effect; on activation: on the % scale 0 is the no-effect control and ±100 the full control effect). Summed up:
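Steps: seed 800 TSHR-HEK293 cells per well; add test compound and hold 30 min at ambient temperature; dispense cAMP-d2 then anti-cAMP cryptate; incubate 1 h at ambient; measure fluorescence intensity.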

A short description of assay [5]: qHTS assay to identify small molecule agonists of the hypoxia (HIF-1) signaling pathway - cell viability counter screen (AID 1224844; calls by dose curve; further: nearly all actives have a fitted effect of over 50% in size; further: potency means the concentration at half of the fitted maximal effect). The procedure, abridged:
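Luminescent ATP content (CellTiter-Glo, 30 min, room temperature) served as the viability measure in HRE-bla ME-180 cells exposed to compounds for 17 hrs in low-serum medium (0.5% dialyzed FBS).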

Assay [6] in a line: qHTS assay to identify small molecule agonists of H2AX (AID 1224845; active means well fitted activation curve with a large enough effect in the signal ratio in the repeat runs, not every such curve was filed as active; the % refers to the signal ratio; further: potency means the concentration at half of the fitted maximal effect). Summed up: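 Wild-type CHO-K1 cells, plated overnight, exposed 3hr at 37C to 15 concentrations (0.76% DMSO final). Lysed, then HTRF anti-pH2AX (S139) cryptate and anti-H2AX-d2 antibodies, 24 hr room temperature; 665/620 nm emission read.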
The nature of assay [7]: qHTS assay to identify small molecule agonists of the hypoxia (HIF-1) signaling pathway (AID 1224846; active means well fitted activation curve with a large enough effect in the signal ratio in the repeat runs, not every such curve was filed as active; the % refers to the signal ratio; further: on the % scale 0 is the no-effect control and ±100 the full control effect). The procedure, abridged:
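Measured by blue/green FRET after loading CCF4-AM: beta-lactamase expressed from a hypoxia response element in ME-180 cells. Test agents were delivered in DMSO and left 17 hrs; cells had been plated 5 hrs earlier in low-serum (0.5% dialyzed FBS) medium.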

Assay [8] can be described thus: qHTS assay to identify small molecule agonists of H2AX - cell viability counter screen (AID 1224847; calls by dose curve; further: nearly all actives have a fitted effect of over 30% in size; further: potency means the concentration at half of the fitted maximal effect). Summed up: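 CHO-K1 cells plated overnight at 37C, then exposed 3 h at 37C to compounds at 15 concentrations (0.76% DMSO final). Viability by CellTiter-Glo luminescence after 30 min at room temperature.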
Assay [9] can be described thus: qHTS RealTime-Glo MT Cell Viability Assay in HepG2 cells - 24 hour (AID 1224867). Further: nearly all actives have a fitted effect of over 50% in size. Further: potency means the concentration at half of the fitted maximal effect. The procedure, abridged: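 Viability was tracked continuously by NanoLuc luminescence from prosubstrate reduced by living HepG2 cells, at successive time points over 40 h of compound exposure. Cells with reagent were preincubated 5 h at 37 °C before compound addition.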
A short description of assay [10]: qHTS RealTime-Glo MT Cell Viability Assay in HEK293 cells - 32 hour (AID 1224868). Further: nearly all actives have a fitted effect of over 50% in size. Further: potency means the concentration at half of the fitted maximal effect. The procedure, abridged:
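Viability tracked continuously by luminescence as live cells reduce a prosubstrate for NanoLuc; HEK293 cells preincubated 5 h, compound-treated at 37 C, and read at 0, 8, 16, 24, 32 and 40 h.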

Assay [11] can be described thus: A CellTox Green Cytotoxicity Assay to monitor cytotoxicity in HEK293 cells - 0 hour (AID 1224869). Further: on the % scale 0 is the no-effect control and ±100 the full control effect; nearly all actives have a fitted effect of over 50% in size. The procedure, abridged:
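Each value comes from one timepoint of a single continuous run in which HEK293 cells with CellTox Green were exposed to compound for up to 40 h at 37 C, dye fluorescence rising with cell death.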

The nature of assay [12]: qHTS RealTime-Glo MT Cell Viability Assay in HepG2 cells - 40 hour (AID 1224870). Further: nearly all actives have a fitted effect of over 50% in size. Further: potency means the concentration at half of the fitted maximal effect. The procedure, abridged: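 HepG2 cells (600/well) mixed with RealTime-Glo MT reagent, settled 5 h at 37 C/5% CO2 before compound addition. Nonlytic NanoLuc luminescence from viable-cell prosubstrate reduction read repeatedly during 40 h treatment at 37 C.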
Assay [13] is described as follows: qHTS assay to identify small molecule antagonists of the constitutive androstane receptor (CAR) signaling pathway - cell viability counter screen (AID 1224837). Further: on the % scale 0 is the no-effect control and ±100 the full control effect; nearly all actives have a fitted effect of over 45% in size. The procedure, abridged:
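Fluorescence from CellTiter-Fluor served as the viability signal. Human hepatoma HepG2 cells stably bearing hCAR and CYP2B6-2.2kb received compound plus CITCO (50 nM final) for 23 hr.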

Assay [14] deals with Nuclear receptor subfamily 1 group I member 3 (Homo sapiens) (UniProt Q14994). As to the kind of experiment: qHTS assay to identify small molecule antagonists of the constitutive androstane receptor (CAR) signaling pathway (AID 1224838).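 Further: HepG2 cells stably expressing hCAR with CYP2B6 luciferase reporter stimulated by CITCO; nearly all actives have a fitted effect of over 40% in size.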 Further: potency means the concentration at half of the fitted maximal effect. Summed up: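 Quantitative HTS in double-stable HepG2-CYP2B6-hCAR cells. After 4 h plating, cells get compound (15 concentrations) and CITCO at 50 nM final, incubate 24 h at 37 C, then ONE-Glo luminescence is read.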
Chain of Nuclear receptor subfamily 1 group I member 3 (Homo sapiens) (Q14994 whole entry, looked up): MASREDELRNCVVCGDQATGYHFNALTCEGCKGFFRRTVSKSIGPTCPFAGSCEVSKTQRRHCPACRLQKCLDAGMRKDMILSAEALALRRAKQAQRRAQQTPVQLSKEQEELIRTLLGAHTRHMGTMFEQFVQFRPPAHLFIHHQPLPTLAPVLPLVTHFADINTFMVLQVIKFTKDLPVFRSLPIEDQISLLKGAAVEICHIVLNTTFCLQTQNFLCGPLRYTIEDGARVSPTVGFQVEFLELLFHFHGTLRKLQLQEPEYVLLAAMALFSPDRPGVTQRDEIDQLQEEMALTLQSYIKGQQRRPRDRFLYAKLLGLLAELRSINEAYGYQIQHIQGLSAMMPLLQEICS

A short description of assay [15]: qHTS assay to identify small molecule agonists of the estrogen related receptor signaling pathway with the pleiotropic PPARgamma coactivator (PGC) from Tox21 10K library (AID 1224842). Further: nearly all actives have a fitted effect of over 15% in size. Further: potency means the concentration at half of the fitted maximal effect. On activation: on the % scale 0 is the no-effect control and ±100 the full control effect. The procedure, abridged:
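PGC/ERR reporter cell line, 2,000 cells per well, incubated 6 h at 37 C before 23 nL compound in DMSO was added. After 18 h at 37 C, One-Glo luminescence read following 30 min at room temperature.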

Assay [16] in a line: qHTS assay to identify small molecule antagonists of the estrogen related receptor (ERR) signaling pathway from Tox21 library (AID 1224848). Further: nearly all actives have a fitted effect of over 50% in size. Further: potency means the concentration at half of the fitted maximal effect. Summed up: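 Luminescent reporter read-out (ONE-Glo) from NTP's ERR cell line after 18 h treatment at 37 C with DMSO-dissolved Tox21 compounds; cells pre-plated 6 h beforehand at 2,000 per well.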
A short description of assay [17]: qHTS assay to identify small molecule agonists of the estrogen related receptor (ERR) signaling pathway from Tox21 library (AID 1224849; calls by dose curve; further: on the % scale 0 is the no-effect control and ±100 the full control effect; nearly all actives have a fitted effect of over 15% in size). To be noted: ERR reporter cell line, ONE-Glo luciferase, 18 h. The procedure, abridged: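 We plated ERR reporter cells, waited 6 h, added compounds in DMSO by pin tool and incubated them 18 h at 37 C. ONE-Glo was then added and luminescence read after 30 min.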

Assay [18] addresses Nuclear receptor subfamily 1 group I member 3 (Homo sapiens) (UniProt Q14994). As to the kind of experiment: qHTS assay to identify small molecule agonists of the constitutive androstane receptor (CAR) signaling pathway (AID 1224839). Further: potency means the concentration at half of the fitted maximal effect; nearly all actives have a fitted effect of over 15% in size. Summed up:
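HepG2 cells stably co-transfected with hCAR and a CYP2B6-2.2kb luciferase reporter; compounds at 15 concentrations with 0.75 uM PK11195 present. After 24 hr at 37 C, luciferase read by ONE-Glo luminescence.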

The target in assay [19] is Luciferin 4-monooxygenase (Photinus pyralis) (UniProt P08659). The experiment in a line: qHTS assay to identify small molecule inhibitors of firefly luciferase (AID 1224835). Further: on the % scale 0 is the no-effect control and ±100 the full control effect; nearly all actives have a fitted effect of over 25% in size. The procedure, abridged: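 Biochemical qHTS: compounds run as interplate titrations against purified firefly enzyme, with D-luciferin and ATP each at its KM concentration. Light output recorded by CCD imaging.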
Chain of Luciferin 4-monooxygenase (Photinus pyralis) (P08659 whole entry, looked up): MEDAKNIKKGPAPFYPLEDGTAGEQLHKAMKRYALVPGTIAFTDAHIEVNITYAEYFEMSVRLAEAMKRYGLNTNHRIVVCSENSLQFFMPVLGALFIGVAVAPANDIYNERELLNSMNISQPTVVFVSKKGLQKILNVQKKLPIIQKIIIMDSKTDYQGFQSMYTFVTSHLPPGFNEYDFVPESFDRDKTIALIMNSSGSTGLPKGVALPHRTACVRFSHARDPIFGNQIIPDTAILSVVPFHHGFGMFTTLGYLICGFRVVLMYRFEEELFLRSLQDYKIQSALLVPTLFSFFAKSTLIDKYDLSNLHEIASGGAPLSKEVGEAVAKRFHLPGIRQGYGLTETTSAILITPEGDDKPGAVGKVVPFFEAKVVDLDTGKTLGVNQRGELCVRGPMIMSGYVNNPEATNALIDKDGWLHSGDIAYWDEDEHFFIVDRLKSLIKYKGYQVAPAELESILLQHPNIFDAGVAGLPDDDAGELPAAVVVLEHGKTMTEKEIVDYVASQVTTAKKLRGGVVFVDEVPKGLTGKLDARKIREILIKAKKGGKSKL

Assay [20] in a line: qHTS assay to identify small molecule antagonists of the estrogen related receptor signaling pathway with the pleiotropic PPARgamma coactivator (PGC) from Tox21 10K library (AID 1224841; call rule not given here). Summed up: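 Compound exposure ran 18 hours at 37 C in PGC/ERR cells (2,000/well) that had first rested 6 hours in a 37 C/5% CO2 incubator. Luciferase activity was then detected with One-Glo after a 30-minute room-temperature step.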

Chain of Thyrotropin receptor (Homo sapiens) (P16473 whole entry, looked up): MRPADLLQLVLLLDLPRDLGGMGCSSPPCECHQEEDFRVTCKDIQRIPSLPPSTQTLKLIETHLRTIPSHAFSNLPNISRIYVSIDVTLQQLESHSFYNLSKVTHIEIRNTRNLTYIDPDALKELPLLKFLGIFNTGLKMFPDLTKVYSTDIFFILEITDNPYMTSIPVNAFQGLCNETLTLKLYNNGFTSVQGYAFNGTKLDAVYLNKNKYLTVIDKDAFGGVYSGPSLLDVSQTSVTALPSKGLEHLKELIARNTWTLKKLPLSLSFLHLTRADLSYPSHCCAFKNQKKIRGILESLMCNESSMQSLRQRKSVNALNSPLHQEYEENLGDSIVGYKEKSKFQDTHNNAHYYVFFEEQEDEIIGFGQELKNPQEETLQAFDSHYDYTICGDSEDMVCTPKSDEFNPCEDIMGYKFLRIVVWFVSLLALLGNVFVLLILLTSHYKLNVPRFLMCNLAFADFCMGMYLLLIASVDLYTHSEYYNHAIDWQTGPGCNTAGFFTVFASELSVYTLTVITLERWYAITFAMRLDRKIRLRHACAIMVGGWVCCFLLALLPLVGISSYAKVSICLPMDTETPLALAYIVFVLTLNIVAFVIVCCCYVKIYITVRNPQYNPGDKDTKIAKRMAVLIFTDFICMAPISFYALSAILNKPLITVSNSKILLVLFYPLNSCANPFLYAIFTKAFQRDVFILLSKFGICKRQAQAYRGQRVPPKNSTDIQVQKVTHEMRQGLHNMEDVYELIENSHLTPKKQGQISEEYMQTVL

Regarding `CCN(C(C)=O)c1cccc(-c2ccnc3c(C#N)cnn23)c1`, the Potency entry in assay [1], in assay [2], in assay [3], in assay [4], in [5] and in assay [6] was “inactive” throughout. For the same compound, the Potency result in [8], in assay [9], in [10], in assay [11] and in assay [12] was “inactive” in each case. Further, the result in assay [7] was inactive.
As to `COc1ccccc1N1CCNCC1`, the Potency entry in assay [1], in [2], in [13], in [4], in assay [6] and in assay [8] was “inactive” in each case. Besides, the Potency entry in [9], in [10], in assay [11] and in assay [12] was “inactive” in each case.
`CCCCNC(=O)OCC#CI`: the Potency in assay [1] was 54.2 µM (active) and 68.6 µM (active); in assay [2], 30.6 µM (active); in assay [14] it was 54.2 µM (active) and 24.3 µM (active); in assay [3], 68.2 µM (active) and 61.1 µM (active); in assay [4], 8.59 µM (active) and 4.33 µM (active); in assay [5], 48.7 µM (active). Further, the Potency is 50.2 µM (active) and 101 µM (active) in assay [8]; 68.2 µM (active) in assay [16]; 7.72 µM (active) and 3.89 µM (active) in assay [9]; 24.4 µM (active) and 24.5 µM (active) in [10]; 4.87 µM (active) and 2.19 µM (active) in assay [12]. Moreover, the Potency entry in assay [15] and in assay [6] was “inactive” in each case. In addition, in [7], the call was inactive. The activity change, positive = activation in assay [17] (at 92.4 µM (top of the series)) was -71.4% (inactive) and -29.5% (inactive).
Take `CC(C)c1ccc(OP(=O)(Oc2ccc(C(C)C)cc2)Oc2ccc(C(C)C)cc2)cc1`: the Potency entry in assay [2], in assay [14], in assay [3], in assay [5], in assay [6] and in assay [8] was “inactive” throughout. For the same compound, the Potency entry in assay [9], in assay [11] and in assay [12] was “inactive” each time. For the same compound, the Potency in assay [18] was 30.9 µM (active) and 27.3 µM (active) and 48.5 µM (active); in assay [4] it was 13.8 µM (active) and 15.4 µM (active) and 13.7 µM (active). For the same compound, the outcome in assay [7] was inactive.
For the compound `CC(C)(C)CC(C)(C)c1ccc(O)cc1`, the Potency entry in assay [19], in [2] and in [10] was “inactive” in each case. Further, the Potency is 6.86 µM (active) and 13.3 µM (active) in assay [4]; 38.9 µM (active) and inactive in assay [5]; 89.8 µM (active) in [6]; 4.5 µM (active) and 39.1 µM (active) in [8]; 49 µM (active) and inactive in assay [12].
Turning to `CC(=O)NNc1ccccc1`, the Potency result in assay [2], in assay [13], in assay [14], in assay [20], in assay [15] and in assay [4] was “inactive” in each case. The Potency entry in assay [8], in assay [9], in assay [10], in [11] and in assay [12] was “inactive” in each case. The compound was called inactive in assay [7]. Also, in assay [16], the Potency is 4.82 µM (active). Further, the activity change, positive = activation in assay [17] (at 92.4 µM (top of the series)) is -40.3% (inactive).
Regarding `C[CH2][Hg][S]c1ccccc1C(=O)O`, the Potency in assay [1] was 6.86 µM (active) and 9.44 µM (active); in assay [14], 12.2 µM (active) and 6.68 µM (active); in [15] it was 1.22 µM (active) and 2.37 µM (active); in [6], 4.01 µM (active); in assay [8], 17.9 µM (active) and 24.7 µM (active); in [16], “inactive and 16.8 µM (active)”. Moreover, the Potency in assay [9] was 2.19 µM (active) and 2.13 µM (active); in [10], 977 nM (active) and 1.07 µM (active); in assay [12], 2.19 µM (active) and 2.39 µM (active). For the same compound, the Potency result in assay [20], in assay [4] and in assay [11] was “inactive” in each case. Moreover, the activity change, positive = activation in [17] (at 42.5 µM (top of the series)) is -75.4% (inactive); in [17] (at 92.4 µM (top of the series)) it was -77.1% (inactive).
